Compounds with a hit are over-represented: about 0.35% of the library has one in this group of screens.
TRPV1 ag: human TRPV1 agonism. TRPV1-expressing cells, Fluo-8 calcium influx, agonist mode. activation, % at 8.33 µM. hit rate 0.19% among 320,000; in the data active = activation above about 80%; inconclusive = between about 30% and that limit; also: 0% is about no effect
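Cells expressing TRPV1 were dye-loaded with Fluo-8 and read kinetically: 10 s baseline, 3 min after compound (agonist portion), then 2 min after EC20 capsaicin (allosteric enhancer portion). Calcium-bound dye fluorescence at 480/520 nm.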
KinaseGlo FLuc: counter-screen: inhibitors of Kinase-Glo firefly luciferase; Kinase-Glo luciferase, ATP luminescence, 8 min; Q27757; Potency, µM (top dose mostly 38.3 µM), for inactives: at the highest dose activity change, negative = inhibition, hits mostly inhibitors; AID 1379; hit rate 0.28% among 200,000; also: potency is read from the fitted curve at half-maximal effect; % is scaled to controls: 0 for no effect and ±100 for the full control effect; nearly all actives have a fitted effect of over 60% in size
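Kinase-Glo luciferase light output from ATP and luciferin was measured with 10 uM ATP, within the enzyme's linear range. Buffer: 50 mM imidazole pH 7.2, 50 mM KCl, 7 mM MgCl2, 0.01% Tween 20, 0.05% BSA; luminescence read after 8 min at ambient temperature.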
TRPV1 potentiator: enhances activation of the human vanilloid receptor TRPV1 | hit rate 0.02% among 320,000 | potentiation, % at 8.33 µM | TRPV1-expressing cells, Fluo-8 calcium influx, capsaicin EC20 potentiation | Q8NER1 | AID 540277; in the data active = potentiation above about 80%; inconclusive = between about 30% and that limit; also: 0% is about no effect
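TRPV1-expressing cells were cultured overnight at 35.5C and loaded with Fluo-8 calcium dye for 40 to 90 min at room temperature. After a 10 s baseline, compound was added and calcium influx was read kinetically for 3 min (ex 480/em 520 nm).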
CBFb RUNX1 block: inhibitors of human CBF-beta and RUNX1 interaction | AID 1477 | AlphaScreen CBFb-His/RUNX1-biotin binding, biochemical | 230,000 tested, under 10 active | Q01196+Q13951 | Potency, µM (doses to about 59.8 µM), for the others: top-dose activity, negative = inhibition, actives largely listed as inhibitors; also: % of control where 0% means no effect
Target sequence (Q01196 whole entry, looked up): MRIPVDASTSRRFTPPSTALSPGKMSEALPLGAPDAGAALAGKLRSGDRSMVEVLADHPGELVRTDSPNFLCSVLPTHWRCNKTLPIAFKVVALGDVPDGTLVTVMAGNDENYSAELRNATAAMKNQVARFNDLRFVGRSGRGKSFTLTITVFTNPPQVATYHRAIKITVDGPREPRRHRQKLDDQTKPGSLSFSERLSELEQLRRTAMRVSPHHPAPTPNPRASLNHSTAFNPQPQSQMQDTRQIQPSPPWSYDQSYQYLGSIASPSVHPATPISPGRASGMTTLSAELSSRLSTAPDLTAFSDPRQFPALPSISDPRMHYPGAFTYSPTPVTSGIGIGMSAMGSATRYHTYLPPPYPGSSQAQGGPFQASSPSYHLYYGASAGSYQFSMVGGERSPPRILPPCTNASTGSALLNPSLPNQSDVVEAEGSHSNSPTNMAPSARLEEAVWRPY
Target sequence (Q13951 whole entry, looked up): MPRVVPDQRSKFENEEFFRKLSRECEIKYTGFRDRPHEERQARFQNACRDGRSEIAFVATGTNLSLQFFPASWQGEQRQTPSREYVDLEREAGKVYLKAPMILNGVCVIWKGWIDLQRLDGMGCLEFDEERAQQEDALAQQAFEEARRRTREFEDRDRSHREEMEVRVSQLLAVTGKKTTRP
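Interaction loss through any mechanism counts as activity. Pre-formed complex of His-CBF-beta and biotin-RUNX1 (30 nM apiece) is incubated with compound 15 min, then with 50 ng nickel and 50 ng streptavidin beads for 90 min before AlphaScreen detection.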
TCR act: T cell receptor activation | Potency, µM (titrated, usually from 9.22 µM), for the others: at the top dose activation of IL-2 secretion, hits mostly activators | primary human leukocytes, anti-CD3, IL-2 HTRF, 48 h | 330,000 tested, under 10 active; also: % of control where 0% means no effect
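IL-2 produced over 48 hr by a-CD3 bead-stimulated primary human leukocytes exposed to compounds was detected with a homogeneous time-resolved FRET immunoassay, 665nm acceptor signal after 320nm excitation.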
MBNL1 CUG block: MBNL1-poly(CUG) RNA binding inhibition; hit rate 0.036% among 280,000; Potency, µM (doses to about 57.5 µM), without a hit: at the highest dose activity change, negative = inhibition, hits mostly inhibitors; Q9NR56; TR-FRET MBNL1-His/biotin-(CUG)12 binding, 665/545 ratio; active = well fitted inhibition curve with a large enough effect in the signal ratio, with a control signal flat, not every such curve was filed as active; inconclusive = small, poorly fitted or top-dose-only effect, or effect the other way, or a change in a side signal; inactive = no such curve, though single readings can be large or run the other way; the % refers to the signal ratio; also: potency is read from the fitted curve at half-maximal effect; % is scaled to controls: 0 for no effect and ±100 for the full control effect
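TR-FRET between His-tagged MBNL1 and biotin-(CUG)12 RNA, detected with Tb anti-His antibody (0.055 ng/ul) and streptavidin-XL665 (5 nM), 60 min at room temperature. Compounds titrated 92 nM to 58 uM; 665/545 nm ratio normalized to buffer and complex controls.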
Active calls of the source: *; ? = inconclusive; . = not tested or not shown; [ ] = another dose, or the depositor's remark. Unless noted, calls follow the shape of the dose curve; as a rule, active = well fitted curve in the direction sought with a large enough effect; inconclusive = small, poorly fitted or top-dose-only effect, or another doubt; inactive = no such curve, though single readings can be large; an effect the other way counts as inactive or inconclusive.

SMILES	TRPV1 ag	KinaseGlo FLuc	TRPV1 potentiator	CBFb RUNX1 block	TCR act	MBNL1 CUG block
COc1nccnc1NS(=O)(=O)c1ccc(N=Cc2c(C)[nH]n(-c3ccc(C)c(C)c3)c2=O)cc1	0	10µM*	-9	-12%	-1%	22%
COC(=O)c1ccccc1-c1c2ccc(=N)cc-2oc2cc(N)ccc12	123*	.	-5	.	-3%	.
Cc1sc2ncnc(NCC(c3ccco3)N(C)C)c2c1C (stereo not given)	86*	-4%	-9	3%	4%	-21%
CCN(CCCNC(=O)c1cn(CC)c2ccc(S(=O)(=O)N(C)C)cc2c1=O)c1cccc(C)c1	109*	0%	-3	-15%	3%	3%
O=C(CCSc1ccc(Cl)cc1)NCc1ccncc1	86*	4%	-24	0%	3%	-9%
COC(=O)c1cc(NC(=O)Cc2ccc(OC)c(OC)c2)cc(C(=O)OC)c1	?	-5%	-31	0%	-2%	-3%
CCc1ccc(NC(=O)Nc2ccc3c(c2)N(C)C(=O)CS3)cc1	88*	0%	-7	2%	-2%	-7%
O=C(O)c1ccccc1NS(=O)(=O)c1ccc(F)c(Cl)c1	.	-4%	.	.	.	.
CCC(=O)c1cc(F)c(N2CCN(C(=O)Cc3ccccc3)CC2)cc1C	91*	10%	-8	13%	3%	1%
CC(C)CCSc1nc(N2CCOCC2)c2c(c1C#N)CC(C)(C)OC2	91*	.	-18	21%	2%	2%
Cc1cnc2c3c(cc(Cl)c2c1)-c1ccccc1S(=O)(=O)N3	22	.	-6	.	.	.
Cc1ncsc1C(=O)Nc1nc2c(s1)CCCC2	2	6.3µM*	-22	-9%	4%	1%
CC(C)(C)c1ccc2c(c1)OC(C(=O)N/N=C\c1ccncc1)CO2 (stereo not given)	109*	.	-5	10%	-7%	3%
COc1ccc(NC2c3ncccc3C(=O)N2Cc2cccs2)cc1 (stereo not given)	?	0%	-31	-1%	-1%	-12%
COc1ccc(-c2cn3c(C)c(C(=O)N4CCCc5ccccc54)sc3n2)cc1	.	.	.	.	1%	.
COc1ccc(-c2cc(C(=O)N/N=C\c3cc(OC)c(OC)c(OC)c3)[nH]n2)cc1	.	-3%	.	.	.	.
CCOC(=O)c1ccc(NC(=O)c2cc3c(s2)CCC3)cc1	106*	.	-12	8%	-1%	66%
Cc1cc(C)cc(N2CCN(C(=O)N3CCOCC3)CC2)c1	?	.	-12	-9%	-1%	5%
CCN(CC)c1ccc2cc(-c3nc4ccccc4n3C)c(=O)oc2c1	.	15%	.	16%	-4%	15%
N[C@H](CSSC[C@@H](N)C(=O)O)C(=O)O	.	.	.	3%	.	.
O=C(NCCC1=CCCCC1)c1ccc(Cl)c(S(=O)(=O)N2CCOCC2)c1	82*	0%	-13	4%	-25%	4%
CC(C)[C@@H](C)/C=C\[C@@H](C)[C@@H]1CC[C@H]2C3=CC=C4C[C@@H](O)CC[C@]4(C)[C@H]3CC[C@]21C	.	1%[7.66 µM]	.	.	.	.
COc1cc(/C=N/NC(=O)C2COc3ccccc3O2)ccc1O (stereo not given)	14	.	-18	3%	-9%	.
O=C1C=CC(=O)C2=C1C1c3ccccc3C2c2ccccc21	.	-4%	.	-14%	.	.
O=C(CCCl)Nc1cccc2cccnc12	-4	.	29	.	.	.
SMILES	TRPV1 ag	KinaseGlo FLuc	TRPV1 potentiator	CBFb RUNX1 block	TCR act	MBNL1 CUG block
CN(C)c1ccc(/C=C(\C#N)C(=O)c2ccccc2)cc1	84*	.	22	6%	3%	?
COc1nc(NCCO)nc(Nc2ccccc2F)n1	-3	6%	110*	7%	-1%	-2%
CCCC(=O)Nc1cnc(NC(=O)c2cccc(F)c2)cc1C	1	7.1µM*	0	10%	-1%	0%
Cc1ccc(NC(=O)CCCCCC2NC(=O)NC2C)cc1 (stereo not given)	4	0%	2	.	.	0.045µM*
COc1ccc(NS(=O)(=O)c2cc(NC(=O)c3ccc(C)s3)ccc2N2CCOCC2)cc1	88*	.	17	-11%	-7%	-10%
CC(C)c1ccc(NC(=O)c2cc(Br)ccc2Br)cc1	25	-2%	-10	8%	-3%	-4%
O=C(c1cc(-c2ccc(Cl)c(Cl)c2)on1)N1CCOCC1	80*	.	4	.	-4%	-2%
CC(=O)[C@]1(O)Cc2c(O)c3c(c(O)c2[C@@H](O[C@H]2C[C@H](N)[C@H](O)[C@H](C)O2)C1)C(=O)c1c(O)cccc1C3=O	.	-12%[39.9 µM]	.	-22%	.	.
O=C(N/N=C/c1ccc([N+](=O)[O-])o1)c1cc(-c2ccc(-c3ccccc3)cc2)nc2ccccc12	-9	11µM*	2	1%	.	2%
C/C(N=NC(=[SH+])SCc1ccccc1)=C1\C=CC=CN1.[Cl][Cu]	.	0%[7.66 µM]	.	.	.	.
COC(=O)C1=CO[C@@H](C)[C@@H]2CN3CCc4c([nH]c5ccccc45)[C@@H]3C[C@H]12	.	.	.	-16%	.	.
COc1ccc(CNC(=O)CCC(=O)c2ccc(F)cc2)cc1OC	.	.	.	.	-4%[46.1 µM]	.
O=c1oc2cc(OCc3c(F)cccc3Cl)ccc2cc1-c1ccccn1	17	1%	-2	-1%	3%	-8%
Cc1cc(C2=NNC(=NC3CC3)SC2)c(C)n1-c1ccccc1F	5	11µM*	-1	4%	-11%	.
CCOC(=O)[C@H]1[C@H]2COc3ccc(C)cc3[C@@H]2N2C(=O)c3ccccc3NC(=O)[C@@]12C	90*	.	7	.	1%	.
O=C(Nc1ccc2c(c1)OCCO2)c1coc2ccccc2c1=O	?	8.9µM*	-9	-3%	-1%[46.1 µM]	0%
Cc1ccc(/C=C/C(=O)N2CCc3ccccc3C2)cc1	80*	15%	-3	2%	-1%	3%
COc1ccc(NC2CCCN(C(=O)CSc3ccccc3)C2)cc1 (stereo not given)	?	.	2	.	-7%	1%
CN(C)CCNC(=O)c1ccc(-n2c(=O)c(=O)[nH]c3ccccc32)cc1	.	0%	.	.	.	.
Cn1c(-c2ccc(Br)o2)nc2cc(Br)ccc21	9	-27%	-6	-11%	3%	45%
O=C(/C=C/Nc1ccccc1)c1ccccc1	-9	7.1µM*	6	-2%	0%	?
COc1ccc(NC2CCCN(C(=O)CCc3ccccc3F)C2)cc1 (stereo not given)	81*	.	-1	.	-3%	3%
CCC(/C=C1\Sc2ccc(OC)cc2N1CCO)=C\c1sc2ccc(OC)cc2[n+]1CCO	-2	10µM*	-27	?	13µM*	?
O=C(C1=NOC(CNc2ncc(C(F)(F)F)cc2Cl)C1)N1CCOCC1 (stereo not given)	121*	0%	-9	-3%	-4%	-19%
Clc1ccc(/C=N/Nc2ccccn2)cc1	19	-17%	-13	-11%	-3%	?
CCCCc1nc2c(c3c1C[C@H](C)OC3)CN(C(=O)NCCCC(=O)OCC)CC2	.	2%[7.66 µM]	.	-4%[13.1 µM]	.	.
OC[C@@H]1O[C@@H](n2cnc3c(SCc4ccccc4)ncnc32)[C@@H](O)[C@H]1O	.	-5%[7.66 µM]	.	.	.	.
Cc1ccccc1NC(=O)c1sc(Cl)nc1C	3	-2%	-4	6%	-5%[46.1 µM]	-2%
O=C(NCc1ccncc1)C1CCCN(S(=O)(=O)c2cc(Cl)ccc2Cl)C1 (stereo not given)	87*	.	-18	.	-6%	.
